From the supplement of paper PMC10811239

System: LEGO organoid PT (PTEN-/-; TP53-/-)
Assay: bioluminescence (viable cell) signal fold change after vs before treatment, normalised to DMSO (ratio); higher = more tumour cell growth / less inhibition
Conditions: 10 µM; treatment time 6 days
Description: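 Luc2-labelled iPSC-derived glioblastoma-like organoids (LEGOs, genotypes PT = PTEN-/-;TP53-/-, PTCC = plus CDKN2A/B-/-, PTN = plus NF1-/-) were treated with 10 uM drug for 6 days (applied every other day) at 37 C. Bioluminescence imaging was done before treatment and 2 days after the last dose. BLI signals were normalised to the DMSO control on the same day and then to the pre-treatment signal (N=3).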

First: CC1(C)S[C@@H]2[C@H](NC(=O)[C@H](N)c3ccc(O)cc3)C(=O)N2[C@H]1C(=O)O.O.O.O [Amoxicillin trihydrate]
Second: CCOC(=O)OC(C)OC(=O)[C@@H]1N2C(=O)[C@@H](NC(=O)[C@H](N)c3ccccc3)[C@H]2SC1(C)C.Cl (some centres undefined) [Bacampicillin hydrochloride]
The bioluminescence of the first is higher: 1.03 for the first, 0.788 for the second.

First: NC(=O)c1cn(Cc2c(F)cccc2F)nn1 [Rufinamide]
Second: Cc1ccnc2c1NC(=O)c1cccnc1N2C1CC1 [Nevirapine]
The bioluminescence of the first is lower: 0.54 for the first, 2.15 for the second.

First: NCCS(=O)(=O)O [Taurine]
Second: Cl.NCC(=O)CCC(=O)O [5-Aminolevulinic acid hydrochloride]
The bioluminescence of the first is higher: 1.84 for the first, 1.09 for the second.

Going from `O=NN(CCCl)C(=O)NC1CCCCC1` [Lomustine] to `CC(=O)O.Cc1c(-c2ccc(O)cc2)n(Cc2ccc(OCCN3CCCCCC3)cc2)c2ccc(O)cc12` [Bazedoxifene acetate], the bioluminescence falls from 2.59 to 0.897.

Going from `CCC(CC)O[C@@H]1C=C(C(=O)O)C[C@H](N)[C@H]1NC(C)=O` [Oseltamivir acid] to `C[C@H]1[C@H](NC(=O)/C(=N\OC(C)(C)C(=O)O)c2csc(N)n2)C(=O)N1S(=O)(=O)O` [Aztreonam], the bioluminescence rises from 0.803 to 1.04.

Compared with `CO[C@H]1C[C@@H]2CC[C@@H](C)[C@@](O)(O2)C(=O)C(=O)N2CCCC[C@H]2C(=O)O[C@H]([C@H](C)C[C@@H]2CC[C@@H](OC(=O)C(C)(CO)CO)[C@H](OC)C2)CC(=O)[C@H](C)/C=C(\C)[C@@H](O)[C@@H](OC)C(=O)[C@H](C)C[C@H](C)/C=C/C=C/C=C/1C` [Temsirolimus], `CC[C@@H]1/C=C(\C)C[C@H](C)C[C@H](OC)[C@H]2O[C@@](O)(C(=O)C(=O)N3CCCC[C@H]3C(=O)O[C@H](/C(C)=C/[C@@H]3CC[C@H](Cl)[C@H](OC)C3)[C@H](C)[C@@H](O)CC1=O)[C@H](C)C[C@@H]2OC` [Pimecrolimus] is higher in bioluminescence: 1.26 for the first, 1.29 for the second.

`CCCOc1ccc(S(=O)(=O)NCCC2CCCN2C)cc1-c1nc2c(CCC)nn(C)c2c(=O)[nH]1` (centres undefined) [Udenafil] and `CCCc1nc(C)c2c(=O)[nH]c(-c3cc(S(=O)(=O)N4CCN(CC)CC4)ccc3OCC)nn12` [Vardenafil] are the same in bioluminescence: 1.36 for the first, 1.36 for the second.

First: CCc1c2c(nc3ccc(OC(=O)N4CCC(N5CCCCC5)CC4)cc13)-c1cc3c(c(=O)n1C2)COC(=O)[C@]3(O)CC [Irinotecan]
Second: CCc1cc2c(cc1N1CCC(N3CCOCC3)CC1)C(C)(C)c1[nH]c3cc(C#N)ccc3c1C2=O [Alectinib]
The bioluminescence of the first is higher: 2.7 for the first, 1.13 for the second.

First: O=C(CCCCCCC(=O)Nc1ccccc1)NO [Vorinostat]
Second: CCCN(CCC)S(=O)(=O)c1ccc(C(=O)O)cc1 [Probenecid]
The bioluminescence of the first is lower: 1.13 for the first, 3.62 for the second.

First: CC/C(=C(/CC)c1ccc(O)cc1)c1ccc(O)cc1 [Diethylstilbestrol]
Second: CN(C)CCCN1c2ccccc2CCc2ccc(Cl)cc21.Cl [Clomipramine hydrochloride]
The bioluminescence of the first is higher: 1.01 for the first, 0.859 for the second.

First: NC(=O)N[C@@H](CCC(=O)O)C(=O)O [Carglumic Acid]
Second: Cc1cn(-c2cc(NC(=O)c3ccc(C)c(Nc4nccc(-c5cccnc5)n4)c3)cc(C(F)(F)F)c2)cn1 [Nilotinib]
The bioluminescence of the first is lower: 1.27 for the first, 2.55 for the second.

Compared with `CS(=O)(=O)CCNCc1ccc(-c2ccc3ncnc(Nc4ccc(OCc5cccc(F)c5)c(Cl)c4)c3c2)o1.Cc1ccc(S(=O)(=O)O)cc1.Cc1ccc(S(=O)(=O)O)cc1` [Lapatinib Ditosylate], `Cl.O=C1c2cccc3c2[C@H](CCC3)CN1[C@@H]1CN2CCC1CC2` [Palonosetron hydrochloride] is lower in bioluminescence: 1.34 for the first, 1.19 for the second.
